# Laboratory results as given in PubChem BioAssay (EPA / NIEHS).
# The source made the active and inactive calls. The calls were made as follows: active = hit-call score of the fitted dose curve at least 0.9, where 1 is the maximum; inactive = score below 0.9.
# Read-out: growth arrest and DNA damage 45 (GADD45G), GADD45G (gene 10912)
# Assay: LTEA_HepaRG_GADD45G: Life Technologies and Expression Analysis (LTEA) Assay for growth arrest and DNA damage 45 (GADD45G) using HepaRG (AID 2283499)
# Settings: mRNA level, 48 h; actives raise or lower the signal
# Description: LTEA_HepaRG is a cell based, multiplexed-readout assay that uses HepaRG, a human liver cell line, with measurements taken at 48 hours after chemical dosing on a 96-well plate.LTEA_HepaRG_GADD45G is one of 102 assay component(s) measured in the LTEA HepaRG cell culture assay. It is a marker of Cell proliferation, survival, death.Data from the assay component LTEA_HepaRG_GADD45G was analyzed into 1 endpoint. This assay endpoint, LTEA_HepaRG_GADD45G, was analyzed with bidirectional fitting relative to DMSO as the negative control and baseline of activity. Using a type of inducible reporter, measures of mRNA induction for gain or loss-of-signal activity can be used to understand regulation of transcription factor activity. To generalize the intended target to other relatable targets, this assay endpoint is annotated to the mutagenicity response intended target family, where the subfamily is Cell proliferation, survival, death.
# A total of 1060 chemcials from the ToxCast library were tested in eight-point concentration-response experiments. Cell culture and cytotoxicity assays were conducted at Thermo Fisher Scientific's Custom Services facility (Madison, WI). A single lot of human HepaRG cells (Thermo Fisher Scientific, Frederick, MD) was used for the cell culture experiments. 96-well format collagen type I coated plates of human HepaRG cells were prepared using established methods. Briefly, cryopreserved HepaRG cells were thawed, plated at a density of approximately 100,000 cells/well in HepaRG Thaw, Plate, and General Purpose media (HPRG770, Thermo Fisher Scientific), and incubated for 48 hours. 0.5% DMSO was selected as vehicle control to balance the requisite need of DMSO in HepaRG cultures to maintain differentiation (for example, baseline metabolism, proportions of hepatocytes vs. cholangiocytes), while enabling further hepatic receptor pathway activation (for example, PXR and CAR) in response to chemical exposure. 48 hours after plating, the culture medium was replaced with HepaRG Serum-Free Incudtion Media. Cells were exposed to each test chemical in duplicate and maintained in CO2 incubators for another 48 hours. Chemical plates were thawed to room temperature and 200x concentrations of treatment groups were prepared. 8-point conentration-reponse curves were made with the highest exposure at 100 uM, followed by half-log dilutions, all in 0.5% DMSO. Each test plate contained variouse controls, induction positive controls (1mM phenobarbital), cytotoxicity positive controls ([…] aflatoxin B1), vehicle controls (0.5% DMSO), and total lysis controls (0.5% DMSO). Cell morphology images were taken using an Essen IncuCyte FLR automated microscope, with six 96-well plates imaged in about 24 minutes. Images were captured and exported and JPEG files. Spent culture media was transfered to black-well plates for the LDH assay, and remaining media was sorted at -80 C for later use. Cells were treated with RLT buffer and frozen until shipped for gene expression analysis. Total RNA was isolated from the cell suspension in 75 uL of Buffer RLT (Qiagen, Germantown, MD 20874) by Quintiles/Expression Analysis (Durham, NC) using a custom isolation procedure. Total RNA from each plate well was transferred to a preamplification plate. Fluidigm's 96.96 Dynamic ArrayTM (Fluidigm, Amsterdam, the Netherlands) technology was used for gene expression analyses by quantitative reverse transcription polymerase chain reaction (qRT-PCR, performed by Quintiles/Expression Analysis, Durham, NC)89. Standard TaqManTM Assays (Applied Biosystems/ThermoFisher Scientific, Foster City, CA) were used to assess the expression of 93 genes selected based on their selectivity and sensitivity to important hepatic receptors known to be modulated by environmental chemicals; importance in human hepatocyte functionality; and hepatotoxicity. […]
Structure (SMILES),AC50,outcome
CC(C)NC(=O)N1CC(=O)N(c2cc(Cl)cc(Cl)c2)C1=O,50 µM (active),
CCN(CC)c1nc(C)cc(OP(=S)(OC)OC)n1,,inactive
Cn1c(-c2ccccc2)cc(-c2ccccc2)[n+]1C,50 µM (active),
CC1(C)C(C=C(Cl)Cl)C1C(=O)OC(C#N)c1cccc(Oc2ccccc2)c1 (stereo not given),,inactive
Cc1nc(N(C)C)nc(OC(=O)N(C)C)c1C,,inactive
CC(C)=CC1C(C(=O)OCc2coc(Cc3ccccc3)c2)C1(C)C (stereo not given),,inactive
C=C(C)CN(CC)c1c([N+](=O)[O-])cc(C(F)(F)F)cc1[N+](=O)[O-],,inactive
CN/C(=N\[N+](=O)[O-])NCc1cnc(Cl)s1,,inactive
O=C(O)c1c(Cl)ccc2cc(Cl)cnc12,,inactive
COP(=S)(OC)SCn1nnc2ccccc2c1=O,,inactive
CCNP(=S)(OC)O/C(C)=C/C(=O)OC(C)C (stereo not given),,inactive
CCNC(=O)NC(=O)C(C#N)=NOC,,inactive
CCSC(=O)N1CCCCCC1,,inactive
COP(=O)(OC)O/C(C)=C/C(=O)N(C)C,,inactive
Clc1cccc(C(Cl)(Cl)Cl)n1,,inactive
CC(C)Oc1cccc(NC(=O)c2ccccc2C(F)(F)F)c1,,inactive
COc1cc(Cl)c(OC)cc1Cl,,inactive
CC(C)Nc1nc(Cl)nc(NC(C)C)n1,,inactive
COCC(C)N(C(=O)CCl)c1c(C)csc1C (stereo not given),,inactive
OC(c1ccc(Cl)cc1)(c1ccc(Cl)cc1)C(Cl)(Cl)Cl,87.7 µM (active),

Structure (SMILES),AC50,outcome
CCCCC(C#N)(Cn1cncn1)c1ccc(Cl)cc1 (stereo not given),11.7 µM (active),
CC1(C)CCC(=Cc2ccc(Cl)cc2)C1(O)Cn1cncn1 (stereo not given),,inactive
Nc1c(Cl)c(Cl)nc(C(=O)O)c1Cl,,inactive
CC(C)N1C(=O)N(c2ccccc2)CSC1=NC(C)(C)C,76.1 µM (active),
CN=C=S,,inactive
Nc1cnn(-c2ccccc2)c(=O)c1Cl,,inactive
O=c1n(Cl)c(=O)n(Cl)c(=O)n1Cl,,inactive
Nc1c(Cl)c(F)nc(OCC(=O)O)c1Cl,,inactive
CCN(CC)C(=O)C(C)Oc1cccc2ccccc12 (stereo not given),,inactive
N#CN=C1SCCN1Cc1ccc(Cl)nc1,,inactive
CCOc1cc(C(C)(C)C)ccc1C1COC(c2c(F)cccc2F)=N1 (stereo not given),,inactive
COCc1cnc(C2=NC(C)(C(C)C)C(=O)N2)c(C(=O)O)c1 (stereo not given),,inactive
CCOC(=O)C(C)OC(=O)c1cc(Oc2ccc(C(F)(F)F)cc2Cl)ccc1[N+](=O)[O-] (stereo not given),3.82 µM (active),
COc1cc(OC)nc(NC(=O)NS(=O)(=O)c2ncccc2OCC(F)(F)F)n1,0.19 µM (active),
N#Cc1c[nH]cc1-c1cccc2c1OC(F)(F)O2,,inactive
O=P(O)(O)CCCl,,inactive
CCOc1nc(F)cc2nc(S(=O)(=O)Nc3c(Cl)cccc3Cl)nn12,,inactive
CCCC(=NOCC)C1=C(O)CC(CC(C)SCC)CC1=O (stereo not given),,inactive
CC1(C)C(C(=O)OC(C#N)c2cccc(Oc3ccccc3)c2)C1(C)C (stereo not given),,inactive
CS(=O)(=O)c1cc(C(F)(F)F)ccc1C(=O)c1cnoc1C1CC1,,inactive
